The text below walks through data of PubChem BioAssay AID2685 (National Center for Advancing Translational Sciences (NCATS), 2010).

Among all 320,000 compounds or so, about 2,100 (0.66%) were called active. About 53% were inconclusive and are not listed. Calls come from the whole dose curve; as a rule, active = well fitted inhibition curve with a large enough effect in the signal ratio, with a control signal flat (not every such curve was filed as active); inconclusive = small, poorly fitted or top-dose-only effect, or effect the other way, or a change in a side signal; inactive = flat fitted curve, though single readings scatter; the % refers to the signal ratio. The entries come from a sample that favours actives as a whole.
Potency is the fitted concentration of half-maximal effect.

A short description of the experiment: qHTS Assay for Lipid Storage Modulators in Drosophila S3 Cells.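 For cell number change: cells counted by Cell Tracker Red CMTPX staining in the red channel.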 For lipid storage change, negative = inhibition: % is set by controls: 0 for no effect and ±100 for the full control effect. The conditions noted are these: BODIPY lipid droplet fluorescence, 18-24 h, cells fed with added oleic acid; cell number change: measured here: cell count max response; series mostly up to 46.1 µM; lipid storage change, negative = inhibition: at the top concentration. The procedure, abridged:
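Drosophila S3 cells loaded with oleic acid (400 uM, as added) and compounds at several concentrations; lipid droplets imaged by 488-nm laser-scanning cytometry, 500–530 nm intensity and object ratio to cell channel. Percent activity normalized to 20 uM Triacsin C.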
Take `CCN(CC)S(=O)(=O)c1ccc2oc(C(=O)NCC3COc4ccccc4O3)c(C)c2c1` (stereo not given): the Potency was 0.461 µM (active) and the cell number change is -14.2%.
In the case of `O=C(CSc1nc2ccc([N+](=O)[O-])cc2[nH]1)NC1CCCC1`, the “lipid storage change, negative = inhibition” value is 4.94% (inactive) and the cell number change is 16%.
With `CCCCn1nc2cc(C(=O)N[C@H](C)C3CCCCC3)ccc2c1OCC`, the “lipid storage change, negative = inhibition” value is -0.499% (inactive) and the cell number change was found to be -12%.
Turning to `O=C(Cn1cncn1)NCc1cccc2ccccc12`, the result was inactive and the cell number change was determined as -12.1%.
For `COc1ccc2oc(C(=O)OC(C)C(=O)Nc3ccc(N4CCOCC4)cc3)c(C)c2c1` (stereo not given), the Potency was 7.31 µM (active) and the cell number change stood at -30.5%.
`Cc1c(N(C(=O)c2cnccn2)C2(C(=O)NC3CCCC3)CCCCC2)c(=O)n(-c2ccccc2)n1C`: the call was inactive and the cell number change was -4%.
With `O=C1OCCN/C1=C\C(=O)c1ccc(Cl)cc1`, the “lipid storage change, negative = inhibition” value is 4.76% (inactive) and the cell number change was 19.7%.
Taken in the same sequence, the figures for `CCC(=O)Nc1ccc(S(=O)(=O)Nc2ccc(Cl)nn2)cc1` were 1.32% (inactive) and -1.17%.
Consider `O=C1NC2(CCSC2)C(=O)N1CC(=O)N(Cc1ccccc1)C1CCS(=O)(=O)C1` (stereo not given), for which the “lipid storage change, negative = inhibition” value was -0.0384% (inactive) and the cell number change is 1.14%.
`Cc1cc(N=Nc2c(O)c3ccccc3[nH]c2=O)ccc1N=Nc1ccc(C(=O)N(C)C)cc1`: the Potency was 20.6 µM (active) and the cell number change is -11.6%.
`O=C(NNc1nc2c(F)cc(F)cc2s1)c1ccccc1`: the cell number change worked out at 6.06% and the lipid storage change, negative = inhibition is 21.3% [at 9.22 µM] (inactive).
`Cc1ccccc1CS(=O)(=O)CCC(=O)NCc1ccccn1`: the “lipid storage change, negative = inhibition” value is -5.48% (inactive) and the cell number change was -19.8%.
Taken in the same sequence, the figures for `COc1ccc(/C=C/C(=O)OCC(=O)c2c[nH]c3ccccc23)cc1` were 9.96% (inactive) and 4.45%.
Take `Cc1cc[n+](-c2nc3ccccc3nc2[N-]S(=O)(=O)c2cccs2)cc1C`: the “lipid storage change, negative = inhibition” value was 6.93% (inactive) and the cell number change was -0.563%.
Taken in the same sequence, the figures for `Cc1cc(C)n(-c2ccc(Cl)c(C(=O)Nc3ccc(OC(F)(F)F)cc3)n2)n1` were 19.9% (inactive) and 14.5%.
In the case of `COc1ccc(C(=O)Nc2ccc(Cl)cc2C(=O)N2CCOCC2)cc1`, the “lipid storage change, negative = inhibition” value is 0.287% (inactive) and the cell number change came to 17.2%.
On to `Cc1ccccc1-n1ncc2c1CC(C)(C)CC2NC(=O)c1snnc1C` (stereo not given), for which the “lipid storage change, negative = inhibition” value is 2.11% (inactive) and the cell number change worked out at 7.34%.
On the same counts, the results for `Cc1cc(=O)n(C)c(=O)n1CCCCOc1cccc([N+](=O)[O-])c1` are 11.3% (inactive) and 11.9%.
As to `O=C(c1ccc(CS(=O)c2ccccc2Cl)o1)N1CCCCCC1` (stereo not given), the result was inactive and the cell number change is -21.2%.
Regarding `Cn1c(OCc2ccc3c(c2)OCO3)nc2c1c(=O)n(Cc1ccc(Cl)c(Cl)c1)c(=O)n2C`, the “lipid storage change, negative = inhibition” value is -1.56% (inactive) and the cell number change was found to be 10.2%.
In the case of `Cc1cc(C)cc(C(=O)OCC(=O)N2CCCCCC2)c1`, the call was inactive and the cell number change is -14.4%.
Consider `COc1ccc(C(C)N2CC34C=CC(O3)C(C(=O)OCC(C)C)C4C2=O)cc1` (stereo not given), for which the “lipid storage change, negative = inhibition” value is 2.76% (inactive) and the cell number change is -0.854%.
In the case of `CCc1cc(=O)oc2c(C)c(OC(C)C(=O)N3CC[C@@]4(O)CCCC[C@H]4C3)ccc12` (stereo not given in full), the “lipid storage change, negative = inhibition” value was 3.29% (inactive) and the cell number change is 14.6%.
On the same counts, the results for `Cc1cc(C)cc(NC(=O)COc2coc(CN3CCc4ccccc4C3)cc2=O)c1` are -14.9% (inactive) and -22.1%.
Taken in the same sequence, the figures for `O=C(COC(=O)CCc1c[nH]c2ccccc12)Nc1cc([N+](=O)[O-])ccc1Cl` were 9.58% (inactive) and 17.2%.
As for `O=C(COC(=O)c1cccc(S(=O)(=O)N2CCc3ccccc32)c1)Nc1ncc(C(F)(F)F)cc1Cl`, the “lipid storage change, negative = inhibition” value was -12.9% (inactive) and the cell number change turned out to be -1.02%.
`CC(NC(=O)c1ccncc1)C(c1cccs1)N1CCOCC1` (stereo not given): the “lipid storage change, negative = inhibition” value is 12.9% (inactive) and the cell number change amounted to 1.4%.
With `COc1ccc(CC2(CO)CCN(C(C)Cc3ccc(Cl)cc3)CC2)cc1` (stereo not given), the compound was classed as inactive and the cell number change is -1.88%.
On to `O=C(CCc1nnc2n(Cc3ccc(F)cc3)c(=O)c3ccccc3n12)N1CCN(c2ccccn2)CC1`, for which the Potency is 13 µM (active) and the cell number change is -18.8%.
Regarding `COc1ccc(/C=N/NC(=O)CCn2nc(C)cc2C)cc1`, the “lipid storage change, negative = inhibition” value was 13.7% (inactive) and the cell number change was 9.01%.
On the same counts, the results for `O=C(Nc1ccc(S(=O)(=O)N2CCOCC2)cc1)c1ccccc1` are -6.47% (inactive) and -4.33%.
On the same counts, the results for `O=C(COC(=O)COc1ccc2c(c1)CCC2)Nc1ccccc1` are 3.22% (inactive) and -5.42%.
Regarding `CCCCc1ccc(CC(=O)Nc2cc(S(=O)(=O)N3CCOCC3)ccc2O)cc1`, the Potency was 20.6 µM (active) and the cell number change came to -16.2%.
Turning to `COc1ccc(-c2csc(NC(=O)c3cccc(N4C(=O)CCC4=O)c3)n2)cc1C`, the “lipid storage change, negative = inhibition” value is -7.59% (inactive) and the cell number change is -26.1%.
Take `CC[C@H](C)NC(=O)CCCCCn1c(=S)[nH]c2c([nH]c3ccc(OC)cc32)c1=O`: the result was inactive and the cell number change is -11.2%.
On to `CC[C@@H]1CC=C[C@H]2[C@H]1C(=O)N(Cc1ccccc1)[C@H]2c1ccc2ccccc2c1`, for which the “lipid storage change, negative = inhibition” value is 3.66% (inactive).
For the compound `O=C(O)c1ccccc1C(=O)NCCCn1ccnc1`, the “lipid storage change, negative = inhibition” value is 6.83% (inactive) and the cell number change came out at 7.04%.
Taken in the same sequence, the figures for `O=C(N/N=C/c1ccc([N+](=O)[O-])cc1)c1ccc2nc[nH]c2c1` were 6.51% (inactive) and -15.6%.
Consider `COc1ccc(C2C(C(=O)c3ccc(C)o3)=C(O)C(=O)N2Cc2cccnc2)cc1OC` (stereo not given), for which the Potency is 0.13 µM (active) and the cell number change is 1.8%.
Turning to `Cc1ccc(C(C)C)c(OCC(=O)NNC(=O)C(C(C)C)N2C(=O)c3ccccc3C2=O)c1` (stereo not given), the Potency is 16.4 µM (active) and the cell number change was -20.9%.
Regarding `CC(Oc1ccc(-c2ccccc2)cc1)C(=O)N1CCOCC1` (stereo not given), the Potency was 2.91 µM (active) and the cell number change is 17.9%.
Taken in the same sequence, the figures for `CN=C1S/C(=C\c2ccc(SC)cc2)C(=O)N1C` were 0.13 µM (active) and 4.2%.
With `Cc1ccsc1CNC12CC3CC(CC(C3)C1)C2`, the call was inactive and the cell number change is 10.4%.
